The list is not random: actives were taken first. Their share in the collection is about 3.3%.
RE007 growth inh = less growth of the S. pombe RE007 Vpr strain | S. pombe RE007 Vpr strain, BacTiter-Glo ATP luminescence, 24 h | Potency, µM (top dose mostly 92.2 µM), hits mostly inhibitors | 360,000 tested, 0.21% active; active = well fitted falling curve with a large enough effect; inconclusive = small, poorly fitted or top-dose-only effect; inactive = no such curve, though single readings can be large or run the other way; note: nearly all actives have a fitted effect of over 50% in size
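Fission yeast strain RE007, carrying one chromosomally integrated HIV-1 vpr copy, was seeded at OD 0.01 in PMG+AL medium with 23 nL pinned compound. After 24 h at 30 °C and 99% humidity, viability was read by BacTiter-Glo luminescence.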
TbPYK inhibitor = blocks Trypanosoma brucei pyruvate kinase. Q57TT1. TbPYK enzyme, Kinase-Glo Plus ATP luminescence, 45 min. Potency, µM (series often up to 76.8 µM), hits mostly inhibitors. 410,000 tested, 0.12% active; note: nearly all actives have a fitted effect of over 50% in size
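Quantitative HTS: titrated library compounds versus trypanosomal pyruvate kinase in TEA buffer (pH 7.2) containing KCl, MgCl2, BSA and Tween-20. Reactions were initiated with ADP, 130 uM final. Kinase-Glo Plus luminescence was read after 45 min at RT.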
Sm TGR inh = S. mansoni TGR enzyme inhibition | AID 485364 | purified TGR, DTNB reduction, TNB absorbance 405 nm | 360,000 tested, 3% active | Q962Y6 | Potency, µM (doses to about 114 µM), usual class: inhibitors; note: nearly all actives have a fitted effect of over 60% in size
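TGR 20 nM + NADPH 100 uM (dispensed conc.), cpd preinc 15 min RT; start with NADPH (500 uM addition) then DTNB (15 mM addition). Kinetic TNB absorbance, 405 nm filter. Four-parameter Hill fit across titration.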
SARS PLpro yeast = SARS-CoV PLP inhibition in yeast | S. cerevisiae expressing SARS-CoV PLpro, growth rescue | Potency, µM (highest dose often 32.9 µM), actives largely listed as activators | 330,000 tested, 0.19% active; calls by dose curve; note: nearly all actives have a fitted effect of over 55% in size
LmPK inh = inhibitors of Leishmania mexicana pyruvate kinase. Q27686. 290,000 tested, 0.37% active. Potency, µM (titrated, usually from 57.5 µM), actives largely listed as inhibitors. AID 1721. purified LmPK, Kinase-Glo ATP luminescence, 1 h
Target sequence (Q27686 whole entry, looked up): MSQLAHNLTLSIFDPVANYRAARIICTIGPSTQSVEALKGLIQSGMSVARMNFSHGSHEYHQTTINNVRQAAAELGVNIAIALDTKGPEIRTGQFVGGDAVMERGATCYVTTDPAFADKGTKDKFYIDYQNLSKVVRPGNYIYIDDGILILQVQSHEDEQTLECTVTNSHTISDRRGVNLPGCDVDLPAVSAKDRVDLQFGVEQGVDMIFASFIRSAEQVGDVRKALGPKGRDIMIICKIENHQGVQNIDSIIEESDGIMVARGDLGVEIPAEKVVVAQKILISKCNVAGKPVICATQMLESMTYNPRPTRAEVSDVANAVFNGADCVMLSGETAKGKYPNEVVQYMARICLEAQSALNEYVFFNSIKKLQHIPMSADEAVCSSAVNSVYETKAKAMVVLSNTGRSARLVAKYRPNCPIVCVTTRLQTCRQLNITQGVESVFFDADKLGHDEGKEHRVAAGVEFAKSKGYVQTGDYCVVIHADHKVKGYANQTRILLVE
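In 50 mM imidazole pH 7.2 with 7 mM MgCl2, LmPK (0.1 nM) turned over PEP (0.5 mM) and ADP (0.1 mM) for 1 h at room temperature. Luciferase read-out of ATP.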
NS1 inh = inhibitors of influenza NS1 protein function. Potency, µM (titrated, usually from 46.1 µM). 270,000 tested, 0.4% active; calls by dose curve; note: actives are rising curves; nearly all actives have a fitted effect of over 50% in size
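OD600 was taken as the measure of yeast growth restored by compound in an NS1-expressing S. cerevisiae strain. Cells had been washed out of glucose medium and diluted 1:100 into galactose -URA medium, pH 6.0.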
A number is an active result; [ ] = another dose, or the depositor's remark. Unless noted, calls come from the whole dose curve; as a rule, active = well fitted curve in the direction sought with a large enough effect; inconclusive = small, poorly fitted or top-dose-only effect, or another doubt; inactive = no such curve, though single readings can be large; an effect the other way counts as inactive or inconclusive.

Screening O=C(C1=C[C@@H](c2ccc3c(c2)OCO3)C[C@@H](OCCCCO)O1)N1CCN(Cc2ccc3c(c2)OCO3)CC1 returned RE007 growth inh inactive, TbPYK inhibitor inactive, Sm TGR inh inactive, SARS PLpro yeast inactive, LmPK inh inactive and NS1 inh inactive.
Screening Cc1nc(N2CCN(C(=O)c3ccco3)CC2)c2c3c(sc2n1)CC(C)CC3 (stereo unspecified) returned RE007 growth inh inactive, TbPYK inhibitor inactive, Sm TGR inh inactive, SARS PLpro yeast inactive, LmPK inh inactive and NS1 inh inactive.
For CCn1c(-c2ccco2)nc2ccccc21 the results were RE007 growth inh inactive, TbPYK inhibitor inactive, Sm TGR inh 32µM, SARS PLpro yeast inactive, LmPK inh inactive and NS1 inh inactive.
For COc1ccc(OC)c(NCc2cccn2-c2nnc(N3CCCCC3)s2)c1 the results were TbPYK inhibitor inactive and Sm TGR inh inactive.
`CC1CCC/C=C/C(=O)c2c(O)cc(O)cc2CC(=O)O1` (stereo unspecified) gave RE007 growth inh inactive, TbPYK inhibitor inactive, Sm TGR inh 7.9µM, SARS PLpro yeast inactive, LmPK inh inactive and NS1 inh inactive.
Screening O=C(O)c1ccc(/C=N\Nc2ccc(S(=O)(=O)N3CCOCC3)cc2[N+](=O)[O-])cc1 returned RE007 growth inh inactive, TbPYK inhibitor inactive, Sm TGR inh 45µM, SARS PLpro yeast inactive, LmPK inh inactive and NS1 inh inactive.
Cc1ccc(SC[C@H](Cc2ccccc2)N2CCN(CC(C)C)CCC2=O)cc1 was read as RE007 growth inh inactive, TbPYK inhibitor inactive, Sm TGR inh 25.1µM, SARS PLpro yeast inactive, LmPK inh inactive and NS1 inh inactive.
For COc1ccc(C)cc1S(=O)(=O)N(C)CC(=O)NCc1ccco1 the results were RE007 growth inh inactive, TbPYK inhibitor inactive, Sm TGR inh 32µM, SARS PLpro yeast inactive, LmPK inh inactive and NS1 inh inconclusive.
Screening CCCN1CCC(=O)N([C@H](CSc2ccc(C)cc2)c2ccccc2)CC1 returned RE007 growth inh inactive, TbPYK inhibitor inactive, Sm TGR inh 44.7µM, SARS PLpro yeast inactive, LmPK inh inactive and NS1 inh inactive.
Screening Cc1c(Cl)cccc1NC(=S)NCCN1CCOCC1 returned RE007 growth inh inactive, TbPYK inhibitor inactive, Sm TGR inh inactive, SARS PLpro yeast inactive, LmPK inh inactive and NS1 inh inactive.
`COc1ccc(N2CN=C3SCC(=O)N3C2)cc1` gave RE007 growth inh inactive, TbPYK inhibitor inactive, Sm TGR inh inactive, SARS PLpro yeast inactive, LmPK inh inactive and NS1 inh inactive.
`COc1ccc(C2CC(=O)N3CN(c4ccccc4F)CSC3=C2C#N)cc1OC` (stereo unspecified) gave RE007 growth inh inactive, TbPYK inhibitor 3.16µM, Sm TGR inh inconclusive, SARS PLpro yeast inactive, LmPK inh inactive and NS1 inh inactive.
Screening Oc1ccc2cc(Br)ccc2c1CN1CCCC1 returned RE007 growth inh inactive, TbPYK inhibitor inactive, Sm TGR inh 32µM, SARS PLpro yeast inactive and LmPK inh inactive.
`C/C(=N\Nc1ccc(S(=O)(=O)N2CCOCC2)cc1[N+](=O)[O-])C(C)C` gave RE007 growth inh inactive, TbPYK inhibitor inactive, Sm TGR inh 40µM, SARS PLpro yeast inactive and LmPK inh inactive.
O[C@H]1c2ccccc2[C@H](Cc2cncs2)[C@@H]1Br was read as RE007 growth inh inactive, TbPYK inhibitor inactive, Sm TGR inh inactive and SARS PLpro yeast inactive.
`Cc1nc2ccn(Cc3ccco3)c(=O)c2cc1C(=O)N1CCN(c2ccccc2)CC1` gave TbPYK inhibitor inactive and Sm TGR inh inactive.
Oc1c(CN2CCOCC2)ccc2ccccc12 was read as RE007 growth inh inactive, TbPYK inhibitor inactive, Sm TGR inh 0.56µM, SARS PLpro yeast inactive, LmPK inh inactive and NS1 inh inactive.
For O=C(O)CCS(=O)(=O)c1cccc2cccnc12 the results were RE007 growth inh inactive, TbPYK inhibitor inactive, Sm TGR inh inactive, SARS PLpro yeast inactive, LmPK inh inactive and NS1 inh inactive.
COc1ccc(NCc2cccn2-c2nnc(N3CCCCC3)s2)cc1OC was read as TbPYK inhibitor inactive and Sm TGR inh 45µM.

Compound activity: PubChem, National Center for Advancing Translational Sciences (NCATS)
